# From the supplement of paper PMC12067093, “Discovery and optimisation of a covalent ligand for TRIM25 and its application to targeted protein ubiquitination” (Chemical Science, 2025)
# Targets with the largest changes are over-represented here; the source holds about 21,000 in all.
# Compound: Cc1cc(ccc1-c1ccccc1)C(=O)N1CCCN(CC1)C(=O)CCl [compound 10]
# Experiment: probe-labelled cysteine peptide fold change vs DMSO (competition) (log2 fold change); higher = less target engagement (more negative = stronger competition)
# Conditions: THP-1, incubation time: 4 h
# 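Further: competitive profiling in live THP-1 cells: cysteine peptides tagged with an iodoacetamide desthiobiotin (IA-DTB) probe, intensity after compound treatment relative to DMSO-treated cells.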
# Chain of UniProt Q5JSP0 (Q5JSP0 whole entry, looked up): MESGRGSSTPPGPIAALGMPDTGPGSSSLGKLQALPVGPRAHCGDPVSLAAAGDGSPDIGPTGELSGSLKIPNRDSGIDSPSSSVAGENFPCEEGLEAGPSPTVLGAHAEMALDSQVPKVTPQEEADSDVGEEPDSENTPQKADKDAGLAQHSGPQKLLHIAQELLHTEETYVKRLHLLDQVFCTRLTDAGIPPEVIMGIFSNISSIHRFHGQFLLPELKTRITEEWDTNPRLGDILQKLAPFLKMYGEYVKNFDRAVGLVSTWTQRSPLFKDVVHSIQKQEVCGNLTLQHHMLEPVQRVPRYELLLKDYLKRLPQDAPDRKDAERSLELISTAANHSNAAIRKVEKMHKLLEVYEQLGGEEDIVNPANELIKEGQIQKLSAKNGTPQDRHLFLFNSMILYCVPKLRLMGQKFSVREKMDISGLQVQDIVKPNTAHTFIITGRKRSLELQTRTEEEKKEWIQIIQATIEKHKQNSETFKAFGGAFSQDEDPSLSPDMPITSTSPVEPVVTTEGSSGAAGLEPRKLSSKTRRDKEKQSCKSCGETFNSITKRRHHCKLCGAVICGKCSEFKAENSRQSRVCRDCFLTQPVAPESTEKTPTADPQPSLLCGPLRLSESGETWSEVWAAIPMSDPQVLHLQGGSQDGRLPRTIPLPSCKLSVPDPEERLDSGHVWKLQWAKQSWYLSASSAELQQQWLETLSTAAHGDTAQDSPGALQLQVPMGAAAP
# Chain of UniProt Q15910 (Q15910 whole entry, looked up): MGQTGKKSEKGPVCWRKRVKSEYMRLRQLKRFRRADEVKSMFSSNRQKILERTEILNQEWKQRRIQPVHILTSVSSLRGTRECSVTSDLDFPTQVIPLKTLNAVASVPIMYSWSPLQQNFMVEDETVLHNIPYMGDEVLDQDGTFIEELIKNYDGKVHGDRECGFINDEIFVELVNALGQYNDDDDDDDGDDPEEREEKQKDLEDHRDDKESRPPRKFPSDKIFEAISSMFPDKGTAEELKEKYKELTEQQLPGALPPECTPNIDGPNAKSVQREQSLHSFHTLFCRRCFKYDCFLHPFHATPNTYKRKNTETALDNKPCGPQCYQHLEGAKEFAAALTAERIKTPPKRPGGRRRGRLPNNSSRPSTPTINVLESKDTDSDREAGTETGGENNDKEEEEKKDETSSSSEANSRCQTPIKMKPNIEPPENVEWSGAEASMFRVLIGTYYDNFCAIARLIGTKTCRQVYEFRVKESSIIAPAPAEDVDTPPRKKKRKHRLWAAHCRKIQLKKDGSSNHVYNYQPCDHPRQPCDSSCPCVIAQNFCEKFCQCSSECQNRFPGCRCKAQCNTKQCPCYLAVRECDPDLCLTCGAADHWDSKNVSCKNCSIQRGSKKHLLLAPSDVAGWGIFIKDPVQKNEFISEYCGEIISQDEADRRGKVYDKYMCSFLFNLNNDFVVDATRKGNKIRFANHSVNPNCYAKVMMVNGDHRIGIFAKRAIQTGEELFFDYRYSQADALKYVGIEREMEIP
# Chain of UniProt Q9NYP7 (Q9NYP7 whole entry): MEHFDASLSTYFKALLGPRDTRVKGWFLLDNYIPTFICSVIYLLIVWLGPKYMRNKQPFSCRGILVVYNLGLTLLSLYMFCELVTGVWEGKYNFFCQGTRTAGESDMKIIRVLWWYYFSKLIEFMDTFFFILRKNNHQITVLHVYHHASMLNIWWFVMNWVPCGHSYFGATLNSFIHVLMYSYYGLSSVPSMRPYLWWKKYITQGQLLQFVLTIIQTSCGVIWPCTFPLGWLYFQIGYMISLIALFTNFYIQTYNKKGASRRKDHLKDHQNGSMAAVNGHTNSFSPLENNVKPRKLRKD
# Chain of UniProt P60981 (P60981 whole entry, looked up): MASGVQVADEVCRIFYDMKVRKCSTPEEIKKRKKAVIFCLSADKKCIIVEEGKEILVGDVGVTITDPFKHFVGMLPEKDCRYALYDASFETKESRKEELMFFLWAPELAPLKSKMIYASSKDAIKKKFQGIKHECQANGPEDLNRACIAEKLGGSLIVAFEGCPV
# Chain of UniProt Q9NWS6 (Q9NWS6 whole entry, looked up): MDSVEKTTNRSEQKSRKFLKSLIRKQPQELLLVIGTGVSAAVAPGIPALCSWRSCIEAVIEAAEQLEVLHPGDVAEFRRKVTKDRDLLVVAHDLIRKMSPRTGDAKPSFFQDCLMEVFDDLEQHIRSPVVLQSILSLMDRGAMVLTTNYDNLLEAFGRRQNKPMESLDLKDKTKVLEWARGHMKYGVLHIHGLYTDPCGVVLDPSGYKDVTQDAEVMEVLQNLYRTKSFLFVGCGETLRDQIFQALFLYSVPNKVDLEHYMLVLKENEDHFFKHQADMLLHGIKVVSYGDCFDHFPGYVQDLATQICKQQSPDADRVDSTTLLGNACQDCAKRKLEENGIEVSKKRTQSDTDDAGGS
# Chain of UniProt P37268 (P37268 whole entry, looked up): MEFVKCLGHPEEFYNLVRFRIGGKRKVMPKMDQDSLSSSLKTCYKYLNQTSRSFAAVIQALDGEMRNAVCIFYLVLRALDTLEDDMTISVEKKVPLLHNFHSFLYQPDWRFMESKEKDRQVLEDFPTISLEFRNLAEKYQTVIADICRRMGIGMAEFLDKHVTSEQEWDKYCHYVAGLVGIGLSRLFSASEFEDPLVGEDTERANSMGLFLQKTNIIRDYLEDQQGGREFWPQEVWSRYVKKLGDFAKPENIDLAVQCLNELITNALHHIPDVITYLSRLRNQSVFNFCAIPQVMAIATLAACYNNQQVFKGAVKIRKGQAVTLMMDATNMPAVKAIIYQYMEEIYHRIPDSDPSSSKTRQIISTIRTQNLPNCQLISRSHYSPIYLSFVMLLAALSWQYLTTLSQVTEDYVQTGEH
# Chain of UniProt Q96EB1 (Q96EB1 whole entry, looked up): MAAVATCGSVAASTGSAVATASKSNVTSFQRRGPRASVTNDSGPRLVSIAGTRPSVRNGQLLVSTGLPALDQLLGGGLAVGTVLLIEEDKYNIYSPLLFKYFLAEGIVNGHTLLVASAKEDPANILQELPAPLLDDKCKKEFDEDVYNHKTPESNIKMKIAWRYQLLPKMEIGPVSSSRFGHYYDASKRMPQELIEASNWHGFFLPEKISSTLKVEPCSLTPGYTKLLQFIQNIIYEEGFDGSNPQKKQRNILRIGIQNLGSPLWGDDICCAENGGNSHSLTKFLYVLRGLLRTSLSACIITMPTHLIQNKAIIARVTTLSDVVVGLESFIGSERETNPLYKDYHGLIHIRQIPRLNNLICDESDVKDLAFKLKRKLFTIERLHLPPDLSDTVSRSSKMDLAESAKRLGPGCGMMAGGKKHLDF
# Chain of UniProt Q9HC35 (Q9HC35 whole entry, looked up): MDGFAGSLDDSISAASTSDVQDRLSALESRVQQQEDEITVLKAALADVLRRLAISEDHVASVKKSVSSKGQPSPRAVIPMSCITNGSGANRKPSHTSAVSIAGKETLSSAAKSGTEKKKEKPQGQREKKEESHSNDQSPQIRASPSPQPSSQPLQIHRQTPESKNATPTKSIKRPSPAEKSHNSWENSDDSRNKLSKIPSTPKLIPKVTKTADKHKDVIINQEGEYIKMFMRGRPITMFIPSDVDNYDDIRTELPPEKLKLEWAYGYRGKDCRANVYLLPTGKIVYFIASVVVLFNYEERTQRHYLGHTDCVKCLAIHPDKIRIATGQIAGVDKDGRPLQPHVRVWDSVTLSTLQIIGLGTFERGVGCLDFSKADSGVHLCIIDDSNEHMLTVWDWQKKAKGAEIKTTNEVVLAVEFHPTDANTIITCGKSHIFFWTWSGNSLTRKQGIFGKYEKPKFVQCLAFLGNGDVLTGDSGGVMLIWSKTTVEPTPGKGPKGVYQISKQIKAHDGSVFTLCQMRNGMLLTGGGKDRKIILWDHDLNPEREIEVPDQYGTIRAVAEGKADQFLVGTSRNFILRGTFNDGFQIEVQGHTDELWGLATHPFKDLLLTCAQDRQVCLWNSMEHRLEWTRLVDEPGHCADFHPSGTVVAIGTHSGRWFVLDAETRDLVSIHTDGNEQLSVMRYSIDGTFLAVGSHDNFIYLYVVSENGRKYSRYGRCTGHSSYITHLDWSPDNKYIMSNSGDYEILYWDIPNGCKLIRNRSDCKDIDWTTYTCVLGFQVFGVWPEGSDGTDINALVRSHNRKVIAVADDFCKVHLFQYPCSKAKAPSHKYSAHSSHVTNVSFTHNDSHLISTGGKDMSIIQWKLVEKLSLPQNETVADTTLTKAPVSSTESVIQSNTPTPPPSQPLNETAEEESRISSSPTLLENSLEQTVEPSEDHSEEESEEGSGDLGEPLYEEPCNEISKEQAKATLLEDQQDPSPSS
# Chain of UniProt Q96DZ1 (Q96DZ1 whole entry, looked up): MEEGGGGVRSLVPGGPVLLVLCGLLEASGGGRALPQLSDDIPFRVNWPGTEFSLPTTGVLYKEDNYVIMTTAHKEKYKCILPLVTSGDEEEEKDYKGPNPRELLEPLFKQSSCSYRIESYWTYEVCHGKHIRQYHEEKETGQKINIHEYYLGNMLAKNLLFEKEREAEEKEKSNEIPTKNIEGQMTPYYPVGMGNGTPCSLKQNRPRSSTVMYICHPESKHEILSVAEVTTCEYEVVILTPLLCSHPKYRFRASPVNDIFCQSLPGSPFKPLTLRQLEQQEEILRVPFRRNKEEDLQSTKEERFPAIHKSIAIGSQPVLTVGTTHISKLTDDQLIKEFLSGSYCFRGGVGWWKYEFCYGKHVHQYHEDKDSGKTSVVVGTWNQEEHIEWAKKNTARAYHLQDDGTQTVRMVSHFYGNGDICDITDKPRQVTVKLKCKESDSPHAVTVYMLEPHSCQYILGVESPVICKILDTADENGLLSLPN
# Chain of UniProt Q14232 (Q14232 whole entry, looked up): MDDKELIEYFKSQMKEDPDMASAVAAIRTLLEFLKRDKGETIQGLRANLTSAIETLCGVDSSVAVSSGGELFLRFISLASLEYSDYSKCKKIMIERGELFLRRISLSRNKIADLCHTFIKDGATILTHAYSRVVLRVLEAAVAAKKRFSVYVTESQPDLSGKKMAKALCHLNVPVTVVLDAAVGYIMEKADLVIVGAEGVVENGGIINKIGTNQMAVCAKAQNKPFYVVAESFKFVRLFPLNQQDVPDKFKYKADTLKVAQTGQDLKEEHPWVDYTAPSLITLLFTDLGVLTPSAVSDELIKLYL
Target,probe-labelled cysteine peptide fold change (10 µM),probe-labelled cysteine peptide fold change (50 µM)
EXOSC6_Q5RKV6_117_RAPPGGCEERELALALQEALEPAVR (UniProt Q5RKV6),-0.569,-1.04
FANCG_O15287_417_AQDALTLCEELLSR (UniProt O15287),0.0123,0.0425
FDFT1_P37268_6_CLGHPEEFYNLVR (UniProt P37268),-0.238,-0.749
EEF1A1_P68104_234_DGNASGTTLLEALDCILPPTRPTDKPLRLPLQDVYK (UniProt P68104),-0.124,-0.435
EPRS_P07814_660_NSKHEELMLGDPCLK (UniProt P07814),-0.334,-1.37
FBXO30_Q8TB52_90_VAEHLEMCPASVVCCTMEWNR (UniProt Q8TB52),-0.103,-0.0583
DYNC1I2_Q13409_331_TTPEYVFHCQSAVMSATFAK (UniProt Q13409),0.091,0.418
EPRS_P07814_350_IDMSSNNGCMRDPTLYR (UniProt P07814),-0.0274,-0.367
DUT_P33316-2_3_PCSEETPAISPSK (UniProt P33316),-0.335,-0.042
EIF2B1_Q14232_218_IGTNQMAVCAK (UniProt Q14232),-0.148,-0.133
ELP4_Q96EB1_412_LGPGCGMMAGGK (UniProt Q96EB1),-0.372,-1.07
ENG_P17813_549_TGTLSCTVALRPK (UniProt P17813),-0.142,-0.0378
ELOVL5_Q9NYP7_61_NKQPFSCR (UniProt Q9NYP7),-0.567,-1.94
EPS15_P42566_782_IGTPTRPCPLPPGKR (UniProt P42566),-0.367,-1.1
EML4_Q9HC35_638_LVDEPGHCADFHPSGTVVAIGTHSGR (UniProt Q9HC35),0.109,0.328
FAM98C_Q17RN3_340_REDGGPQCWGR (UniProt Q17RN3),-0.342,-1.05
FGD3_Q5JSP0_184_LHLLDQVFCTR (UniProt Q5JSP0),0.0176,0.345
EXOSC6_Q5RKV6_248_LGLEGCQR (UniProt Q5RKV6),-0.00681,0.0231

Target,probe-labelled cysteine peptide fold change (10 µM),probe-labelled cysteine peptide fold change (50 µM)
EEF1A1P5_Q5VTE0_363+370_GNVAGDSKNDPPMEAAGFTAQVIILNHPGQISAGYAPVLDCHMAHIACK (UniProt Q5VTE0),-0.198,-1.24
DSTN_P60981_12_ASGVQVADEVCR (UniProt P60981),0.0942,0.212
EXOSC1_Q9Y3B2_73_ETESQLLPDVGAIVTCK (UniProt Q9Y3B2),-0.0568,0.13
FAM122A_Q96E09_193_SQSPINCIRPSVLGPLK (UniProt Q96E09),-0.132,-0.161
EXOSC10_Q01780_555_IAEELPKEPQGIIACCNPVPPLVR (UniProt Q01780),-0.144,-1.17
DPH7_Q9BTV6_33_HLLACGTYQLR (UniProt Q9BTV6),0.0319,0.078
EXOSC10_Q01780_327_SFLGLTCLMQISTR (UniProt Q01780),0.419,0.333
EZH2_Q15910_324_NTETALDNKPCGPQCYQHLEGAK (UniProt Q15910),0.251,-0.196
EXOSC6_Q5RKV6_117_APPGGCEERELALALQEALEPAVR (UniProt Q5RKV6),-0.5,-1.49
EIF3CL_B5ME19_572_TCAILCHIYHHALHSR<|>EIF3C_Q99613_571_TCAILCHIYHHALHSR (UniProt Q99613+B5ME19),0.0697,-0.279
FAM126A_Q9BYI3_401_ETTGESCK (UniProt Q9BYI3),-0.493,-1.16
DYNC1H1_Q14204_1888_CYLTMTQALEAR (UniProt Q14204),-0.0386,-0.161
FAM118A_Q9NWS6_113_TGDAKPSFFQDCLMEVFDDLEQHIR (UniProt Q9NWS6),0.174,-0.519
FAM102B_Q5T8I3_254_RNTSVGSTSTGVESILEPCDEIEQK (UniProt Q5T8I3),-0.237,0.149
ERCC4_Q92889_803_ILWCPSPHATAELFEELK (UniProt Q92889),-0.169,0.181
EEFSEC_P57772_442_LDADIHTNTCR (UniProt P57772),-0.204,-1.14
EFTUD2_Q15029_144+148_TCFVDCLIEQTHPEIR (UniProt Q15029),-0.176,-0.0405
ERLEC1_Q96DZ1_126_IESYWTYEVCHGK (UniProt Q96DZ1),0.192,0.0829
